Data reported in PubChem BioAssay AID2501 (Southern Research Specialized Biocontainment Screening …, 2010).
The whole screen tested about 2,200 compounds, of which about 1,200 (55%) were called active. The set was probably picked from earlier hits. The list shows a part of the results. Unmarked numbers belong to inactive results. Cut-off not given; nearly all actives show IC50 up to about 92 µM.

Test: counter assay for TAg ATPase ADP read-out – biochemical, ADP-Hunter, fluorescence, counter-screen (AID 2501);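 further: purified T antigen ATPase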;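 on inhibition: 0% = enzyme with vehicle and 100% = reference inhibitor wells; higher means more inhibition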
Details: series mostly up to 100 µM; inhibition: at the top concentration

Compound | inhibition | IC50
C=CCn1c(SCC(=O)c2ccc(O)c(O)c2)nnc1-c1ccccc1OC | – | 10.2 µM (active)
CN1C(=O)C2C(c3ccc(N(C)C)cc3)=NN(Cc3ccccc3)C2C1=O (centres undefined) | – | 9.4 µM (active)
COc1cc(/C=C2/C(=N)N3C(=NC2=O)SN=C3S(C)(=O)=O)ccc1OS(=O)(=O)c1ccc(C)cc1 | -20.2% | –
CCCCSc1cc(C)nc(N)n1 | 19.6% | –
O=C(COc1ccc([N+](=O)[O-])cc1)NNC(=O)Nc1ccc([N+](=O)[O-])cc1 | -28.5% | –
COc1cc(/C(C)=N/NC(=O)Cc2c(C)[nH][nH]c2=O)ccc1O | – | 3.72 µM (active)
CC(C)C(C(=O)O)N1C(=O)/C(=C/C=C/c2ccco2)SC1=S (centres undefined) | -26.3% | –
C=C(CC)C(=O)c1ccc(OCC(=O)O)c(Cl)c1Cl | 2.1% | –
COC(=O)CN(c1ccccc1F)S(=O)(=O)c1ccccc1 | -8.97% [at 50 µM] | –
CC(C)(C)c1cc[n+](C2=C([O-])c3ccccc3C(=O)/C2=N\S(=O)(=O)c2ccccc2)cc1 | -13.2% | –
COc1ccc2nc(COC(=O)c3cccs3)c(C(C)=O)[n+]([O-])c2c1 | 15% | –
Oc1cccc(/C=N/NC(=S)Nc2cccnc2)c1O | – | 8.21 µM (active)
CCCNC(=O)c1ccc2c(=O)c(O)c(-c3cccc(Br)c3)[nH]c2c1 | 22.1% | –
O=C(Nc1ccc(O)cc1)c1ccc2c(c1)C(=O)N(N1C(=O)c3ccccc3C1=O)C2=O | – | 6.05 µM (active)
Cc1c(N2C(=O)/C(=C\c3ccccc3O)SC2=S)c(=O)n(-c2ccccc2)n1C | – | 54.7 µM (active)
O=C(CCn1c(=O)oc2cc(Cl)ccc21)Nc1ccc(O)cc1 | – | 3.84 µM (active)
COc1cc(/C=N/NC(=O)C2COc3ccccc3O2)ccc1O (centres undefined) | – | 3.2 µM (active)
Cc1nn(-c2ccccc2)c2[nH]c(=O)c(CNc3ccc(N4CCOCC4)cc3)cc12 | – | 3.77 µM (active)
COc1ccc(NC2CCCN(C(=O)c3ccc(C(C)=O)cc3)C2)cc1 (centres undefined) | – | 2.06 µM (active)
O=C(CSC1=NS(=O)(=O)c2ccccc21)Nc1ccccc1 | 15.9% | –
CCOc1cc(/C=N/Nc2nc(C)cc(=O)[nH]2)ccc1O | – | 2.82 µM (active)
CCOc1cc(NC2CS(=O)(=O)CC2O)c(OCC)cc1NC(=O)c1ccccc1 (centres undefined) | – | 4.18 µM (active)
COc1ccc(NC2CCCN(C(=O)c3ccc(OC)cc3OC)C2)cc1 (centres undefined) | – | 3.38 µM (active)
Nc1c(C(=O)NC2CC2)sc2nc3c(c(-c4ccco4)c12)CC/C3=C/c1ccco1 | 25.9% | –
CN(C(=O)c1ccccc1C(=O)OCC(=O)NCc1cccs1)C1CCCCC1 | – | 44.1 µM (active)
COc1ccc(-c2c(C)n([O-])c3c([n+]2=O)CCCCC3)cc1OC | -3.4% | –

Compound | inhibition | IC50
CCCCNC(=O)c1onc(CCl)c1C(=O)OC | 8.49% | –
Cc1ccsc1C(=O)N1CCCC(CCC(=O)N2CCN(c3ccccn3)CC2)C1 (centres undefined) | -0.27% | –
O=C1CCCC(O)=C1C=Nc1ccc(O)cc1 | – | 4.6 µM (active)
Cc1cc(C)nc(NC2=NCC(=O)N2c2cc(Cl)cc(Cl)c2)n1 | -31% | –
COc1cc(/C=N/NC(=O)CC#N)cc(Br)c1O | – | 6.13 µM (active)
O=C(O)COc1ccccc1C(Nc1cccnc1)c1cc(Cl)c2cccnc2c1O (centres undefined) | 17% | –
Cc1ccc(C)n1/N=C1/NC(=O)CS1 | -36% | –
COCCCn1c(=O)c2ccccc2n2c(=S)[nH]nc12 | – | 8.77 µM (active)
N#Cc1c(-c2ccco2)cc(-c2ccccc2)[nH]c1=O | -12.2% | –
COc1ccc(N2CCN(C(CNC(=O)C3CCCCC3)c3cccnc3)CC2)cc1 (centres undefined) | – | 9.65 µM (active)
CCOC(=O)C1(Cc2ccccc2)CCN(Cc2cnn(C(C)C)c2)CC1 | – | 26.4 µM (active)
COc1ccc(/C=C2\C(=O)ON=C2c2ccccc2)cc1OC | 4.03% | –
Cc1ccc(S(=O)(=O)N2[C@@H](c3ccc(Cl)cc3)C(C(=O)O)=CC[C@H]2c2ccc(Cl)cc2)cc1 | -14.6% | –
COc1cc(/C=C2/C(=O)NN(c3ccc(Cl)cc3)C2=O)ccc1OC(=O)c1ccco1 | – | 80 µM (active)
CN1CC(C(=O)O)Cc2c1ccc1ccccc21 (centres undefined) | – | 8.64 µM (active)
CCOC(=O)N1[C@@H]2C=C(C)[C@@H]2[C@@H]2[C@@H](C)C(=O)N21 | 12% | –
O/N=C/c1ccc2ccccc2c1 | 21.4% | –
Cc1ccc(Cn2c(=S)[nH]c3ccc(N4CCOCC4)cc3c2=O)o1 | 9.7% | –
CN(C)c1ccc(NC(=O)CN2CCC(C(=O)c3ccc(F)cc3)CC2)cc1 | – | 3.05 µM (active)
CC(=O)Nc1cccc(NC(=O)COc2ccc3c(c2)OCO3)c1 | 19.8% | –
Cc1ccc(C(=O)N2CCN3C(=O)c4ccccc4C23c2ccccc2)cc1 (centres undefined) | -13.8% | –
Cc1ccccc1/C=C/C(=O)c1ccc([N+](=O)[O-])o1 | -26.8% | –
O=C(CCC1CCCCC1)Nc1ccccc1C(=O)N1CCOCC1 | -12.4% | –
COc1cccc2sc(Nc3nnc(-c4cccs4)o3)nc12 | 3.33% | –
CN(C)c1nc(NCc2ccccc2)nc(N/N=C/c2ccc(Cl)cc2Cl)n1 | -30.1% | –
CC(=O)Oc1cc2cccc(OC(C)=O)c(=O)c2c(OC(C)=O)c1OC(C)=O | – | 91.6 µM (active)

Compound | inhibition | IC50
COc1cc(C=C(C(C)=O)C(C)=O)ccc1O | – | 3.76 µM (active)
O=C(O)c1cc(-c2ccco2)nc2ccc(Br)cc12 | 13.5% | –
O=c1c2cc(N3CCOCC3)ccc2[nH]c(=S)n1Cc1ccco1 | 26.4% | –
COCCCNc1nnc(Cc2ccc(Cl)cc2)c(=O)[nH]1 | 1.77% | –
Cc1[nH][nH]c(=O)c1C(c1ccc(-c2cccc(Cl)c2)o1)c1c(C)[nH][nH]c1=O | -31.4% | –
COc1ccc(NC2CCCN(C(=O)CSc3ccccc3)C2)cc1 (centres undefined) | – | 4.76 µM (active)
O=C1CSC(=S)N1/N=C/c1ccc(O)c([N+](=O)[O-])c1 | 6.19% [at 50 µM] | –
COCCCN(Cc1ccco1)C(=O)Cn1ncc2c(=O)oc3ccc(C)cc3c21 | -16.3% | –
C=CCNc1nnc(SC2CC(=O)N(c3ccc(OC)cc3)C2=O)s1 (centres undefined) | – | 11.2 µM (active)
CC(C)C1N=C2c3ccccc3N=C(SCC(=O)c3ccc(O)c(O)c3)N2C1=O (centres undefined) | – | 4.05 µM (active)
COc1cc(/C=C2\NC(=S)N(C)C2=O)ccc1O | – | 3.23 µM (active)
COc1cc(/C=N/NC(=O)CCn2nnc3ccccc32)ccc1O | – | 3.56 µM (active)
N#C/C(=C\c1ccc(O)c([N+](=O)[O-])c1)C(=O)NCc1ccccc1 | 22% | –
COc1cc(OC)c(-c2c3cc(O)c(=O)cc-3oc3cc(O)c(O)cc23)cc1OC | – | 7.14 µM (active)
Oc1c(C(c2ccco2)N2CCN(C(c3ccccc3)c3ccccc3)CC2)sc2ncnn12 (centres undefined) | -1.94% | –
CCCCC(=O)OCC(=O)c1[nH]c(C)c(C(=O)OCC)c1C | -18.3% | –
O=C(CNS(=O)(=O)c1cccc(Cl)c1)OCc1csc(-c2ccccc2)n1 | 20.6% | –
CCCCCCNC(=O)N[C@H](C(=O)NCCC[C@H]1CN2C(=NC[C@H]2C)N1CCC(c1ccccc1)c1ccccc1)C(C)O (some centres undefined) | 3.98% | –
COc1cc(/C=N\NC(=O)CC(=O)NCCc2ccccc2)ccc1O | – | 3.22 µM (active)
CN(CC(=O)Nc1ccccc1Br)C(=O)c1cc(S(=O)(=O)N(C)C)ccc1N1CCCC1 | -14.2% | –
Cc1cc(C(=O)NNC(=O)CN2C(=O)NC(C)(c3ccccc3)C2=O)c(C)o1 (centres undefined) | -29.5% | –
NNc1nc(-c2ccccc2)nc(-c2ccccc2)c1Br | -1.06% | –
c1ccc(-c2ccc3c(c2)NCCN3)cc1 | – | 7.7 µM (active)
O=C(O)c1cc(-c2ccco2)nc2cc3ccccc3cc12 | 8.1% | –
COc1ccc2c(c1)C(=O)Cc1ccccc1O2 | -33.9% | –
Cc1c(NC(=O)COC(=O)COc2ccc(Nc3ccccc3)cc2)c(=O)n(-c2ccccc2)n1C | – | 8.78 µM (active)

Compound | inhibition | IC50
O=c1[nH][nH]c(=S)n1C1CCCCC1 | 26.7% [at 25 µM] | –
Oc1ccc(-c2cn3ccccc3n2)cc1 | – | 3.69 µM (active)
COc1ccc(N2C(=NC(C)=O)SC3CS(=O)(=O)CC32)cc1OC (centres undefined) | -4.91% | –
COc1cc(/C=C2\SC(=Nc3ccc(Cl)c(C(=O)O)c3)NC2=O)c(Br)c(Br)c1O | – | 3.98 µM (active)
Cc1onc(-c2c(F)cccc2Cl)c1C(=O)OCC(=O)NC(c1ccccc1)c1ccccc1 | 5.42% | –
CCCC1Nc2ccc(C(=O)O)cc2C2C=CCC12 (centres undefined) | 8.3% | –
CCOc1cc(/C=N/NC(=O)N/N=C/c2ccc(O)c(OCC)c2)ccc1O | – | 2.03 µM (active)
Nc1c(/C=C2/C=CC(=O)C(O)=C2)c(=O)nc2sc(CC(=O)N3CCCCC3)nn12 | – | 10.5 µM (active)
COc1cc(C(=O)N/N=C2\CCS(=O)(=O)c3ccc(F)cc32)cc(OC)c1OC | 2.72% | –
Nc1cnc(Nc2ccc(Br)cc2)nc1N | – | 12.1 µM (active)
C/C(=N/OC(=O)C1CC1)c1cc(-c2ccc(Cl)cc2)no1 | 25.3% | –
O=C(CSc1nnc(CNC(=O)c2ccco2)o1)Nc1ccccc1C(F)(F)F | -0.42% | –
Nc1cc(CN2C(=O)c3ccccc3C2=O)cc(Cl)c1O | – | 4.47 µM (active)
NNC(=O)c1sc2cc(C(F)(F)F)cnc2c1-c1ccccn1 | -6.44% | –
COc1ccccc1Nc1nc(C)cs1 | 18.6% | –
COc1ccc(OC)c(/C=N/NC(=O)CCc2ccc(O)c(O)c2)c1 | – | 40.4 µM (active)
Nc1ccc2nc(CCCCCCc3nc4ccc(N)cc4[nH]3)[nH]c2c1 | – | 2.36 µM (active)
Nc1ccc(Nc2nc3ccccc3[nH]2)cc1 | – | 6.24 µM (active)
CN(C)c1nn(C(=O)Nc2ccc(Cl)cc2Cl)cc1-c1ccccc1 | – | 14.8 µM (active)
O=C(C1=C[C@H](C2CCCCC2)C[C@H](OCCCCO)O1)N1CCN(Cc2ccc3c(c2)OCO3)CC1 | -36% | –
CC1CCN(CC(C)OC(=O)c2ccc3c(c2)OCCO3)CC1 (centres undefined) | -4.34% | –
CCN(CC(=O)NC(C)C)C(=O)Cc1ccc(C)c(C)c1 | 8.8% | –
COc1cc(-c2nc3cnccn3c2Nc2ccccc2)ccc1O | – | 2.57 µM (active)
CN(C)c1ccc(NC(=O)CSc2nnc(-c3cnccn3)n2C)cc1 | – | 7.11 µM (active)
Cc1cccc(N=Nc2c(C)[nH]n(-c3ccccc3)c2=O)c1 | 3.15% | –
CCCCC(CC)CN=C(N)NC(N)=NCCCCCCN=C(N)NC(N)=NCC(CC)CCCC (centres undefined) | -22% | –
